Assay outcomes deposited in PubChem BioAssay by National Center for Advancing Translational Sciences (NCATS).
Rows were chosen to be rich in hits. Some 19% of all compounds tested hit in one or more screens of this group.
IL1B secr inh – blocks inflammasome-driven IL-1 beta release | THP-1 LPS/ATP IL-1B secretion, AlphaLISA, 16 h; hits give low values | activity change, % at 57.5 µM | actives 4.7% (n = 360,000) | AID 743279; in the data active means activity change below about -50%; inconclusive means mostly about -30% to -49%
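Secreted IL-1B measured by AlphaLISA bead assay after 16 h compound exposure of THP-1 cells; compounds (final up to 57.5 uM) added 1 h before LPS (250 ng/mL) and ATP (1.25 mM) stimulation; lower signal means less secretion.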
TDP1 cell CPT – growth inhibition of DT40 Tdp1-/-;hTDP1 cells with camptothecin (screen for TDP1 inhibitors); actives 12% (n = 420,000); Potency, µM (doses to about 46.2 µM), usual class: inhibitors; AID 686979; chicken DT40 Tdp1-/-;hTDP1 cells + 20 nM CPT, ATP luminescence, 48 h; further: nearly all actives have a fitted effect of over 55% in size
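Cell growth measured by CellTiter-Glo luminescence after a minimum 48 h, 37 C compound exposure with 20 nM CPT in Tdp1-knockout DT40 cells stably expressing hTDP1, seeded 400/well; qHTS titration format.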
HT1080 IDH1KD tx – HT-1080 IDH1 knockdown cell toxicity (counter line) | HT-1080 IDH1 knockdown viability, ATP luminescence, 48 h | Potency, µM (doses to about 46.1 µM), hits mostly cytotoxic | actives 2% (n = 360,000) | AID 686971
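In this qHTS, HT-1080 cells depleted of IDH1 are exposed for 48 h at 37 °C to compound titrations. Toxicity is scored from CellTiter-Glo luminescence, with DMSO as full viability and medium alone as none.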
HT1080NT lethal – kills 2HG-producing HT-1080-NT fibrosarcoma cells. HT-1080-NT fibrosarcoma viability, CellTiter-Glo ATP luminescence, 48 h. actives 1.6% (n = 360,000). AID 686970. Potency, µM (top dose mostly 46.1 µM), usual class: cytotoxic;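 further: NT is the 2HG producing partner of a matched IDH1 knockdown line; nearly all actives have a fitted effect of over 55% in size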
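Viability of the 2HG-overproducing fibrosarcoma line after 48 hours of compound exposure at 37 degrees C was determined by luminescence with CellTiter-Glo, and concentration-effect curves were then fitted and categorized.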
DT40 TDP1 no CPT – qHTS for Inhibitors of human tyrosyl-DNA phosphodiesterase 1 (TDP1): qHTS in cells in absence of CPT. DT40 Tdp1-/- hTDP1 cells, no CPT, ATP luminescence, 48 h. AID 686978, 2013. actives 15% (n = 420,000). Potency, µM (titrated, usually from 46.2 µM), usual class: inhibitors; further: nearly all actives have a fitted effect of over 55% in size
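Stably hTDP1-transfected Tdp1-null chicken DT40 cells were treated with library compounds minus camptothecin and grown for at least 48 hr at 37 °C, after which cellular ATP was quantified by luminescence.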
Numbers stand for hits; n = inactive; u = inconclusive; x = no result given; [ ] = remark or other dose. Unless noted, the call rests on the fitted dose curve; in most records, active means well fitted curve in the direction sought with a large enough effect; inconclusive means small, poorly fitted or top-dose-only effect, or another doubt; inactive means no such curve, though single readings can be large; an effect the other way counts as inactive or inconclusive.

SMILES	IL1B secr inh	TDP1 cell CPT	HT1080 IDH1KD tx	HT1080NT lethal	DT40 TDP1 no CPT
Cc1cccc(N2CCN(c3ncnc4onc(-c5ccc(F)cc5)c34)CC2C)c1 (stereo unspecified)	x	16µM	x	x	15µM
CN1CCN(CC(=O)N2N=C(c3cccs3)CC2c2ccco2)CC1 (stereo unspecified)	n	n	n	n	n
CC(C)CCNC(=S)Nc1ccc([N+](=O)[O-])cc1	-71	u	u	u	u
COC(=O)c1c(C)c2c(C)cc3ccccn3c-2c1C(=O)OC	n	u	n	n	29µM
O=C(CN1C=NS(=O)(=O)c2ccc(C(F)(F)F)cc21)Nc1cccc(C(F)(F)F)c1	x	n	x	x	n
Cc1cc(C)cc(OCc2cc(=O)n3c4c(sc3n2)CCCC4)c1	x	n	x	x	n
CC(=O)C1=C(O)C(=O)N(Cc2ccccc2)C1c1cccs1 (stereo unspecified)	n	n	n	n	n
Cn1c(OCC2CCCO2)nc2cc(-c3ccccc3)sc2c1=O (stereo unspecified)	n	23.1µM	n	n	u
COCCNC(=O)C1CCC(CNS(=O)(=O)c2ccc3c(c2)CC(C)N3C(=O)C2CC2)CC1 (stereo unspecified)	n	n	n	n	n
CCCCCC(=O)NC(Nc1ccc(S(N)(=O)=O)cc1)C(Cl)(Cl)Cl (stereo unspecified)	n	16µM	n	n	u
COc1ccc(Nc2cc(C)nc3c(C)cccc23)cc1OC	u	n	u	n	n
CCOC(=O)c1c(C)oc2c1c(C=NCc1ccccn1)c(O)c1ccccc12	-94	0.92µM	n	n	1.2µM
CC(C)(C)c1ccc(C(=O)NCC(=O)OCC(=O)N2CCCC2)cc1	n	n	n	n	n
COc1ccc(NC(=O)Nc2nc3ccccc3s2)cc1	u	u	n	n	u
COc1ccc(C(=O)Nc2cccc(OC(=O)c3ccc(C)c(C)c3)c2)cc1	n	n	n	n	23.1µM
CSc1cccc(N2CC(C(=O)N3CCN(S(=O)(=O)c4ccccc4Cl)CC3)CC2=O)c1 (stereo unspecified)	n	u	n	n	23µM
Cc1ccc(S(=O)(=O)N2C[C@H]3C(=O)C[C@@H](c4ccccc4)N(S(C)(=O)=O)[C@H]3C[C@H]2c2ccccc2)cc1	-91.6	u	u	n	u
O=C(c1cnn2c(-c3ccccc3)cc(-c3ccccc3)nc12)N1CCN(Cc2ccccc2)CC1	n	u	n	n	n
Cc1ccccc1Cn1c(=O)c2c(nc3n2CCCN3Cc2ccccc2)n(C)c1=O	n	21µM	n	n	u
COc1ccc(Nc2ncnc3sc4c(c23)CCCC4)cc1	x	3.26µM	x	x	0.0291µM
COc1ccc2c(c1)CCc1cnc(-n3ncc(C(=O)N(C)CC4CCCN(C)C4)c3C)nc1-2 (stereo unspecified)	x	n	x	x	n
COc1ccc(-c2nn(-c3ccccc3)cc2C(=O)n2nnc3ccccc32)cc1	n	21µM	n	n	n
CN(C)c1ccc(N=Nc2ccc(S(N)(=O)=O)cc2)cc1	n	n	n	n	n
O=C1N[C@@H](Cc2cn(S(=O)(=O)c3ccc([N+](=O)[O-])cc3)c3ccccc23)C(=O)N[C@H]1Cc1ccccc1	n	20.6µM	n	n	u
Cc1cc(Nc2ccc(C)c(C)c2)c2ccccc2n1	x	u	16.4µM	u	u
SMILES	IL1B secr inh	TDP1 cell CPT	HT1080 IDH1KD tx	HT1080NT lethal	DT40 TDP1 no CPT
COc1cc(-c2nc(S(=O)(=O)c3ccc(Cl)cc3)c(N3CCOCC3)o2)cc(OC)c1OC	n	u	n	n	16µM
O=C(c1sc2ccccc2c1Cl)N(Cc1ccco1)C1CCS(=O)(=O)C1 (stereo unspecified)	n	u	n	n	26µM
O=C(/C=C/c1ccco1)Nc1ccccn1	n	3.3µM	u	u	3.3µM
COc1cc(OC)c(NC(=S)NCc2ccc(F)cc2)cc1Cl	n	n	n	n	u
COc1ccc(C(O)c2ncc(-c3cccc4ccccc34)[nH]2)cc1F (stereo unspecified)	n	u	u	u	u
O=C(OCC(=O)N(CCc1ccccc1)Cc1ccccc1)c1ccc(F)c(S(=O)(=O)N2CCOCC2)c1	n	u	n	n	2.9µM
CCCCOc1ccc2c(C)cc(=O)oc2c1OCCCC	u	16.4µM	n	n	25.9µM
O=C(c1sc2cc(Cl)ccc2c1Cl)N1CCN(CCc2ccccn2)CC1	n	n	n	n	u
CCc1ccc(-c2cc(C)no2)cc1S(=O)(=O)N1CCOc2ccc(C)cc21	n	u	u	n	u
O=S(=O)(/N=C(/Nc1ccccc1F)c1ccccc1)c1ccccc1	n	n	n	n	n
CNc1cnn(-c2ccccc2)c(=O)c1Cl	n	u	n	n	u
CN(C)CCn1c(NC(=O)c2ccc(Cl)cc2)nc2ccccc21	n	u	11µM	u	u
C=CCc1cc(/C=C2/NC(=O)N(CC(=O)OC)C2=O)cc(OC)c1O	n	n	n	n	n
O=C(CCc1ccccc1)NNC(=O)Nc1cccc(Cl)c1	n	n	n	n	n
ON/C=N/C(=S)Nc1ncc(C(F)(F)F)cc1Cl	n	14.6µM	n	n	11.6µM
Cn1c(=O)c2c(ncn2CC(=O)N2CCCc3ccccc32)n(C)c1=O	n	n	n	n	n
Cc1ccc2cc(CN(CC3CCCO3)C(=S)NCc3ccco3)c(=O)[nH]c2c1C (stereo unspecified)	u	u	u	n	13µM
O=C1c2ccccc2-c2onc3c(Br)cc(NC4CCCCC4)c1c23	x	n	x	x	n
CC(C)C[C@H]1CN(CCCC[C@H]2CNC(=O)C(=O)N2CC2CCCCC2)C(=O)C(=O)N1CC1CCCCC1	n	u	n	n	u
OC[C@@H]1CN(Cc2ccc(Cl)cc2)C[C@H](n2cnc3c(NC4CC4)ncnc32)O1	n	u	n	u	n
O=C(CSc1nc2ccsc2c(=O)n1Cc1ccccc1)NCC1CCCO1 (stereo unspecified)	n	n	n	n	n
COC(CN(C(=O)CCl)C(C(=O)NC1CCCCC1)c1ccc(C)cc1)OC (stereo unspecified)	-93	16µM	n	n	13µM
O=C(NCCCc1ccccc1)c1cccc(NC(=O)C2CCCCC2)c1	n	n	n	n	u
CCn1c(SCc2ccc(C#N)cc2)nnc1-c1cccc(Cl)c1	-73	n	n[9.24 µM]	n	n
OC[C@@H]1CN(Cc2ccc(F)cc2)C[C@H](n2cnc3c(N4CCCC4)ncnc32)O1	-91	u	n	u	u
NS(=O)(=O)c1ccc(CNC(=S)NC2CC2)cc1	n	n	n	n	n
COc1cc(C2C(=O)N(C3CCCCCC3)CC(=O)N2CCC2=CCCCC2)ccc1OC(C)C (stereo unspecified)	x	18µM	x	x	21µM
Cn1c(=O)c2c(-c3ccccc3)n(-c3ccccc3S)cc2n(C)c1=O	n	n	n	n	n
